# Experimental data from PubChem BioAssay AID504832 (National Center for Advancing Translational Sciences (NCATS), 2011).
# Out of some 310,000 compounds screened, about 18,000 (5.8%) were called active. Inconclusive results (about 22%) are left out. Calls follow the shape of the dose curve; as a rule, active = well fitted inhibition curve with a large enough effect; inconclusive = small, poorly fitted or top-dose-only effect, or another doubt; inactive = no such curve, though single readings can be large or run the other way. Shown is part of a subset that was picked to be rich in actives.
# Assay: Primary qHTS for delayed death inhibitors of the malarial parasite plastid, 48 hour incubation
# Conditions: P. falciparum luciferase growth in erythrocytes; series mostly up to 28.7 µM; activity change, negative = inhibition: at the top concentration
# Outline: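 Luminescence readout; reporter = integrated firefly luciferase in P. falciparum. RBC culture at 2% hematocrit, 0.1% parasitemia final, 37 C/5% CO2; decreased signal taken as growth inhibition.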
# % is scaled to controls: 0 for no effect and ±100 for the full control effect; potency is read from the fitted curve at half-maximal effect.
Compound,"activity change, negative = inhibition",Potency
O=C(COc1cccc(Cl)c1)NCc1ccccc1,10.5% (inactive),–
COCC(C)OC(=O)c1c(N)n(CCCN2CCOCC2)c2nc3ccccc3nc12 (stereo not drawn),-7.36% (inactive),–
C=CCNC(=S)N/N=C/c1ccc(OCc2ccccc2)cc1,-2.98% (inactive),–
O=C(/C=C/c1ccc(Cl)cc1Cl)NCc1ccco1,–,11.7 µM (active)
CC1C(=O)Nc2ccccc2N1C(=O)c1ccc(F)cc1F (stereo not drawn),-6.46% (inactive),–
O=C(CSc1nc2ccccc2c(=O)n1CCCO)NC1CC1,15.6% (inactive),–
Cc1csc2nc(O)c(C(=O)NCCN3CCOCC3)c(=O)n12,-13.4% (inactive),–
NC(=O)Nc1cccc(C(F)(F)F)c1,25.6% (inactive),–
Cc1nc2sc(C(c3ccco3)N3CCOCC3)c(O)n2n1 (stereo not drawn),1.8% (inactive),–
CCCn1c(C(Cc2ccccc2)NC(=O)COC)nc2ccccc21 (stereo not drawn),-6.33% (inactive),–
COc1cccc2cc(C(=O)NCc3ccc(C)cc3)c(=N)oc12,2.8% (inactive),–
CC(CC(=O)Nc1cc(C(F)(F)F)ccc1Cl)c1ccccc1 (stereo not drawn),5.12% (inactive),–
CC(=O)c1cccc(CN2CCC(CO)(Cc3ccccc3)CC2)c1,-7.63% (inactive),–
CC(C)C(c1nnnn1Cc1ccccc1)N1CCC(C(N)=O)CC1 (stereo not drawn),-13% (inactive),–
O=C(NCCc1ccccc1)c1ccc2c(c1)N(Cc1ccccc1)CCS2,-14.5% (inactive),–
Cc1cc(=O)oc2ccc(OCC(=O)O)cc12,-2.39% (inactive),–
Cc1c(C(=O)Nc2ccccn2)oc2ccc(Br)cc12,132% (inactive),–
O=c1cc(O)c(-c2cccc(C(F)(F)F)c2)c(Cl)[nH]1,9.62% (inactive),–
Cc1ccc(S(=O)Cc2ccc(C(=O)N3CCN(C4CCCCC4)CC3)o2)cc1 (stereo not drawn),8.56% (inactive),–
O=C(CCNC(=O)c1ccccc1Cl)NCc1ccco1,-17.4% (inactive),–
COCCNC(=O)CN(Cc1ccco1)C(=O)CCC(=O)Nc1nccs1,3.14% (inactive),–
CCc1c(C)nc(N)n2c(SCC(=O)NC3CCCCC3)nnc12,-18.9% (inactive),–
CCC(C)(C)NC(=O)C(c1ccccn1)N(C(=O)c1csnn1)c1ccccc1 (stereo not drawn),1.07% (inactive),–
CN(Cc1ccccc1Cl)C(=O)C1CCC(=O)N(CCc2cccc(F)c2)C1 (stereo not drawn),-19.1% (inactive),–
Cc1ccc(/C=N/NC(=O)CN2CCN(Cc3ccccc3)CC2)s1,51% (inactive),–
Cc1ccc(S(=O)(=O)CC(=O)Nc2nnc(C)s2)cc1,-2.59% (inactive),–

Compound,"activity change, negative = inhibition",Potency
O=C(c1cccnc1NCc1ccccc1)N1CCOCC1,6.15% (inactive),–
COc1ccc(CNC(=O)CSc2n[nH]c(N)n2)cc1OC,33.8% (inactive),–
O=C(/C=C/c1cccs1)c1cc(Cl)ccc1OC(=O)N1CCOCC1,–,10.4 µM (active)
COc1cc(C(C)=O)ccc1OC(C)C(=O)Nc1ccc(S(=O)(=O)N2CCCC2)cc1 (stereo not drawn),-18.1% (inactive),–
O=C(NNc1ccccc1Cl)C(O)(c1cccc(C(F)(F)F)c1)c1cccc(C(F)(F)F)c1,–,3.29 µM (active)
COC(=O)/C=C/C(=O)NCc1ccco1,-12.4% (inactive),–
CC(Oc1ccccc1)C(=O)Nc1c2c(nn1-c1ccccc1)CS(=O)C2 (stereo not drawn),5.06% (inactive),–
CN(Cc1cnccn1)C(=O)c1cc(COc2cccc(C(F)(F)F)c2)on1,-2.2% (inactive),–
CCCc1nc2ccccc2c(=O)n1/N=C/c1ccc(O)c(O)c1,0% (inactive),–
O=C(O)CCC(=O)Nc1ccc(OCC2CCCO2)cc1 (stereo not drawn),-4.69% (inactive),–
CCC(=O)Nc1c(S(=O)(=O)c2ccccc2)c2nc3ccccc3nc2n1Cc1ccccc1,-9.82% (inactive),–
CC(C)C[C@H](NC(=O)C1CCC(CNC(=O)[C@@H]2CCCN2C(=O)OC(C)(C)C)CC1)C(=O)O (stereo partly drawn),5.48% (inactive),–
O=C(/C=C\c1cn(-c2ccccc2)nc1-c1cccs1)N1CCOCC1,45.5% (inactive),–
COc1ccc(C(C(=O)NC(C)(C)C)N(C(=O)Cn2nnc3ccccc32)c2ccc(C(C)=O)cc2)cc1O (stereo not drawn),-29.7% (inactive),–
CCN(CC(=O)Nc1ccc(NC(C)=O)cc1)C(=O)C1CC(=O)N(Cc2ccc(C)cc2)C1 (stereo not drawn),3.06% (inactive),–
Cc1ccc(C)c(NC(=O)c2cc(-c3cc(C)cc(C)c3O)n[nH]2)c1,-16% [at 0.00184 µM] (inactive),–
CCOC(CNC(=O)C(=O)NCC(c1ccco1)N1CCN(c2ccc(OC)cc2)CC1)OCC (stereo not drawn),3.86% (inactive),–
Cc1ccccc1/C=C\c1nc(O)c([N+](=O)[O-])c(=O)[nH]1,-10.1% [at 0.00184 µM] (inactive),–
Fc1ccc(Cn2nnnc2C(c2cccs2)N2CCCCCC2)cc1 (stereo not drawn),–,13.1 µM (active)
CCOc1ccc(N/C(N)=N/c2nc(C)c(C)c(=O)[nH]2)cc1,-10.7% (inactive),–
CS(=O)(=O)N1CCN(C(=O)c2cc3ccccc3oc2=O)CC1,-0.673% (inactive),–
C[C@H](NC(=O)OC(C)(C)C)c1nnc(SCC(=O)Nc2ccc(Br)cc2)o1,-5.28% (inactive),–
C=CCNC(=S)N/N=C/c1ccc(C)s1,–,4.65 µM (active)
CCc1ccc2c(c1)C1(NN=C(c3ccccc3)S1)C(=O)N2 (stereo not drawn),–,3.7 µM (active)
COc1ccccc1NC(=O)CSc1nc2sc3c(c2c(=O)n1-c1ccccc1)CCN(C)C3,–,1.65 µM (active)
Cn1nccc1C(=O)N1CCCC(C(=O)c2ccc(Oc3ccccc3)cc2)C1 (stereo not drawn),-24.4% (inactive),–

Compound,"activity change, negative = inhibition",Potency
Cn1c(CCNS(=O)(=O)c2ccc(F)cc2)nnc1SCc1cccnc1,-12.3% (inactive),–
Cc1sc2ncn(CC(=O)NCCCC(=O)N(C)Cc3ccccc3)c(=O)c2c1C,15.5% (inactive),–
O=c1[nH]c(/C=C\c2cccc(C(F)(F)F)c2)nc(O)c1[N+](=O)[O-],–,9.28 µM (active)
COCCN1CCn2c(nc3cc(NS(C)(=O)=O)ccc32)C1,30.5% (inactive),–
CC(C)c1ccc(S(=O)(=O)NC2CCCC2)cc1,21.3% (inactive),–
NC(=O)C1CCCN(CC(=O)N2CCN(c3ccccc3)CC2)C1 (stereo not drawn),21.6% (inactive),–
CN(C(=O)COC(=O)c1nc(Cl)ccc1Cl)C1CCS(=O)(=O)C1 (stereo not drawn),2.04% (inactive),–
O=C(NCC(c1ccco1)N1CCc2ccccc2C1)c1ccccc1Cl (stereo not drawn),-23.2% (inactive),–
COc1ccccc1-n1c(SCC(=O)O)nc2sc3c(c2c1=O)CCC3,-4.58% (inactive),–
COc1cc(/C=C2\C(=N)N3N=C(CC(=O)N4CCOCC4)SC3=NC2=O)cc(OC)c1OC,29.4% (inactive),–
O=C(c1ccc(Br)o1)N1CCN(CCOc2ccccc2)CC1,2.93% (inactive),–
Cc1ccc(-n2ncc3c2CC(C)(C)CC3NC(=O)CCc2cnn(C)c2)cc1 (stereo not drawn),-10.4% (inactive),–
O=C(c1ccccc1-c1ccccc1)N1CCOCC1,9.71% (inactive),–
CN(C(=O)CN1C(=O)/C(=C/c2ccc(Cl)cc2)SC1=S)C1CCS(=O)(=O)C1 (stereo not drawn),-0.4% (inactive),–
CCOc1ccc(OCC(=O)OC(C)C(=O)NC2CCCCC2C)cc1 (stereo not drawn),2.72% (inactive),–
CC(C)CC(=O)NC(=S)NNC(=O)c1cccc([N+](=O)[O-])c1,–,14.7 µM (active)
CC1CCCC(C)N1C(=O)CN1CCN(c2nc(-c3ccc(F)cc3)cs2)CC1 (stereo not drawn),–,11.7 µM (active)
CCN(CC(=O)Nc1cc(Cl)ccc1C)C(=O)CSCc1ccc(C)cc1,0.0039% (inactive),–
O=C(c1cc2ccccc2o1)N1CCN(S(=O)(=O)c2ccc(Cl)s2)CC1,–,11.7 µM (active)
COc1cccc(-c2nnc(SCCOc3ccc4c(C)cc(=O)oc4c3)o2)c1,40.1% (inactive),–
CCOc1ccc2cc(C#N)c(SCC(=O)OC)nc2c1,202% (inactive),–
CC(=O)NCC(=O)N1CCC(n2nccc2NC(=O)CCCc2ccccc2)CC1,9.78% (inactive),–
Cc1ccc(NC(=O)c2cccs2)cc1S(=O)(=O)N(C)C,6.38% (inactive),–
COc1ccccc1NC(=O)N1CCCC1C(=O)NCc1cccs1 (stereo not drawn),-11% (inactive),–
CC(=O)Nc1ccc(NS(=O)(=O)c2ccc3c(c2)NC(=O)CC(=O)N3)cc1,19.7% (inactive),–
CCOc1ccc(C(=O)Nc2ccc(S(=O)(=O)Nc3cc(C)on3)cc2)cc1,5.82% (inactive),–

Compound,"activity change, negative = inhibition",Potency
Cc1ccc(C(=O)Nc2ccc(C)c(S(=O)(=O)N(C)C)c2)s1,241% (inactive),–
CCC(C)(C)NC(=O)C(c1ccc(O)cc1)N(C(=O)Cn1nnc2ccccc21)c1ccc(NC(C)=O)cc1 (stereo not drawn),–,2.08 µM (active)
O=C(Cn1ncc(N2CCCC2)c(Br)c1=O)c1ccc(Cl)cc1,94.5% (inactive),–
CC(C)n1c(=O)c(C=Nc2ccc(Br)cc2)c(O)n(Cc2ccco2)c1=O,–,13.1 µM (active)
Cc1ccc(NC(=O)c2cccc(S(=O)(=O)N3CCCc4ccccc43)c2)nc1,–,4.15 µM (active)
O=C(N/N=C/c1cccc(OC(=O)c2ccc([N+](=O)[O-])cc2)c1)c1cccnc1,13% (inactive),–
O=C(NC1CCCCC1)c1ccc(-c2ccc(Cl)cc2)o1,129% (inactive),–
COC(=O)C1=C(c2cccc(OCc3ccccc3)c2)C[C@@H]2CC[C@H]1N2C(=O)NCc1ccc(Br)cc1,–,11.7 µM (active)
O=c1c2ccccc2nc(CSc2nnnn2-c2ccccc2)n1-c1ccccc1,21.2% (inactive),–
Nc1ccc(C(=O)N2CCN(S(=O)(=O)c3ccc(Cl)cc3)CC2)cc1[N+](=O)[O-],–,13.1 µM (active)
COc1ccccc1C(=O)N(Cc1ccc(C)o1)C1CCS(=O)(=O)C1 (stereo not drawn),27.3% (inactive),–
COC(=O)C1=C(c2cccc(OCc3ccccc3)c2)C[C@@H]2CC[C@H]1N2C(=O)NNCc1ccccc1,–,8.28 µM (active)
CCN1C(=O)C(=O)N(CC(=O)Nc2cc(C)ccc2C)C1=O,-13.3% (inactive),–
CCCCCC(=O)NC(=S)NNC(=O)c1ccc([N+](=O)[O-])cc1,11.8% (inactive),–
CCOC(=O)C1=C(CNC2CCCCC2)NC(=O)NC1c1cc(C)ccc1C (stereo not drawn),–,10.4 µM (active)
COC(=O)COc1ccc2c(=O)c(Oc3ccccc3Br)coc2c1,13.4% (inactive),–
COc1ccc(NC(=O)C(=O)NCC(c2ccco2)N2CCc3ccccc3C2)cc1 (stereo not drawn),–,13.1 µM (active)
Cc1cccc(CN2CCC(n3nccc3NC(=O)c3ccccc3C)CC2)n1,9.28% (inactive),–
O=C(NC(=S)NC1CCS(=O)(=O)C1)c1cccc([N+](=O)[O-])c1 (stereo not drawn),11.5% (inactive),–
Cc1cc(=O)oc2cc(OCCC[n+]3ccccc3)ccc12,–,5.22 µM (active)
O=C(Nc1ncc([N+](=O)[O-])s1)C1COc2ccccc2O1 (stereo not drawn),53.4% (inactive),–
CC1CC(C)CN(c2ccc(S(=O)(=O)N3CCOCC3)cc2)C1 (stereo not drawn),4.74% (inactive),–
CC(C)c1ccc(C(=O)OC2CCOC2=O)cc1 (stereo not drawn),11.3% (inactive),–
CCC(C)(C)NC(=O)CN(C(=O)CCC(=O)Nc1nccs1)c1ccc2c(c1)OCO2,-19.2% (inactive),–
Cc1sc2nc(SCCO)n(-c3ccccc3)c(=O)c2c1C,5.65% (inactive),–
